# High-throughput results as filed in PubChem BioAssay.
# Sa ugtP lethal = kills S. aureus RN4220 lacking UgtP. S. aureus RN4220 ugtP deletion, OD600 growth, 16 h. growth inhibition, % (concentration not given with the values). 330,000 compounds, 0.54% hits. AID 1259309; in the data active = growth inhibition above about 68%;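 also: plate controls were untreated wells for no effect and antibiotic for full effect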
# CCHF vOTU inh = blocks the CCHF virus ovarian tumor domain protease. AID 651958. inhibition, % at 11.5 µM. CCHFV vOTU protease, Pep-AMC fluorescence. 370,000 compounds, 0.55% hits; in the data active = inhibition above about 30%; also: 0% = vehicle wells with enzyme and 100% = no enzyme wells
# PriA SSB inh = inhibitors of Klebsiella pneumoniae PriA binding to SSB C-terminal tail; inhibition, % at 33 µM; AID 1272365; 430,000 compounds, 0.6% hits; AlphaScreen SSBct-PriA binding, biotinylated peptide; in the data active = inhibition mostly above about 37%, no sharp cut-off; inactive = mostly below about 20%;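 also: plate controls were negative control peptide for no effect and reference peptide for full effect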
# VHR inh abs = blocks human VHR1 dual specificity phosphatase. 290,000 compounds, 0.52% hits. inhibition, % at 13.3 µM. P51452. recombinant VHR phosphatase, pNPP absorbance. AID 1654; in the data active = inhibition above about 50%
# Target sequence (P51452 whole entry, looked up): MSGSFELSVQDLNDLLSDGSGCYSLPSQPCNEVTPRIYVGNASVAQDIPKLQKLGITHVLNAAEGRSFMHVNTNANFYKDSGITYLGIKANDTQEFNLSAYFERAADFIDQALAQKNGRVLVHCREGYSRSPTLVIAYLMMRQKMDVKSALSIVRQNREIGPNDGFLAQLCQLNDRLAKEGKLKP
# Sa RN4220 lethal = kills Staphylococcus aureus RN4220 | S. aureus RN4220 growth, OD600, 16 h | inhibition, % (concentration not given with the values) | AID 1259311 | 330,000 compounds, 0.33% hits; in the data active = inhibition above about 85%;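 also: plate controls were untreated cells for no effect and reference antibiotic for full effect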
# Active calls of the source: *; · = not tested or not shown. Compounds with a hit are over-represented: about 1.5% of the library has one in this group of screens.
SMILES,Sa ugtP lethal,CCHF vOTU inh,PriA SSB inh,VHR inh abs,Sa RN4220 lethal
CCOC(=O)/C(C#N)=C/C=C1/C=CC=CN1C,1.6,15.1,4.9,6.1,3.8
CCOc1ccc(N2CSC3=C(C#N)C(c4ccco4)CC(=O)N3C2)cc1 (centres undefined),6.3,23.2,-8.9,7.8,-0.1
O=C1COc2ccccc2N1Cc1nc(-c2cccc(Br)c2)no1,·,·,-21.0,·,·
O=C(c1cc2cc([N+](=O)[O-])ccc2oc1=O)n1cccn1,9.0,-0.6,56.4*,24.7,1.3
COc1ccc(S(=O)(=O)Nc2ccc(O)c(Sc3ncn[nH]3)c2)cc1,2.0,-16.4,-17.0,8.8,0.2
Cc1cccc(Nc2nc(N)c([N+](=O)[O-])c(N3CC(C)OC(C)C3)n2)c1 (centres undefined),9.3,24.6,23.2,·,3.4
O=C(CNCc1ccccn1)Nc1cc(S(=O)(=O)N2CCCCC2)ccc1Cl,0.5,7.4,40.5*,-2.9,3.9
O=C(O)c1ccc(=O)[nH]n1,·,·,41.0*,·,·
Cc1ccc(C)c(Nc2nc(-c3ccccn3)cs2)c1,·,·,68.6*,·,·
O=S(=O)(NCCn1ccnc1-c1ncccn1)c1ccccc1F,·,·,29.0,·,·
COc1ccc(NC(=O)c2cc(-c3cc(C)cc(C)c3O)n[nH]2)cc1Cl,89.5*,5.4,-1.5,21.9,49.8
O=S(=O)(c1ccc(Cl)cc1)N1CCN(Cc2ccc(O)c3ncccc23)CC1,11.5,-4.7,15.0,0.6,-2.6
O=C(COC(=O)c1ccc([N+](=O)[O-])s1)NNC(=O)c1ccccc1,10.2,·,22.0,·,5.8
Cc1ccc(O)c(Nc2c3ccccc3nc3ccccc23)c1,-12.1,-136.2,61.5*,52.0*,4.1
Cc1nc(Nc2cccnc2)sc1C(=O)O,·,·,-6.0,·,·
CCCN1CCCc2cc(CCNS(=O)(=O)c3ccc(OC)cc3C)ccc21,·,·,52.0*,·,·
COc1ccc(/C=C(/NC(=O)c2cccs2)C(=O)NC(C)(C)C)cc1OC,11.5,9.4,-18.4,13.9,5.6
CCCCC(=O)NCc1ccc2c(c1)cc(C)n2C,1.6,1.0,3.0,11.3,4.6
CON=CCC(=O)c1ccc(-c2ccccc2)cc1,100.6*,·,-10.9,·,32.0
C=CCn1c(NC(=O)c2ccc(C)cc2)nc2ccccc21,-1.3,-7.2,11.6,53.9*,3.4
CCOc1ccc(C=Nc2cccc3ncccc23)cc1,-4.6,13.8,77.4*,10.8,-2.4
O=C(NCc1cccs1)NCC1(O)CCOc2ccccc21 (centres undefined),·,·,-6.0,·,·
Nc1ccc(N=Nc2ccccc2)c2cccnc12,83.4,23.1,59.2*,-3.8,-8.6
COc1ccc(NC(=S)NCc2ccc3c(c2)cc(C)n3C)cc1,-2.3,1.2,74.7*,3.9,2.3
Nc1cc(O)c2ncccc2c1,·,·,140.0*,·,·
SMILES,Sa ugtP lethal,CCHF vOTU inh,PriA SSB inh,VHR inh abs,Sa RN4220 lethal
O=[N+]([O-])c1cccnc1N1CCC(c2cc(-c3cccc(C(F)(F)F)c3)n[nH]2)CC1,90.2*,20.9,-1.4,26.9,7.8
CCCNC(=O)c1nnsc1S(=O)c1ccc(Cl)cc1 (centres undefined),100.1*,15.2,1.2,3.1,98.5*
Oc1ccc2ccccc2c1C=Nc1cc(C(F)(F)F)ccc1N1CCCC1,94.6*,-4.3,-11.0,20.8,-5.4
COc1ccc(-c2nnc(NC(=O)c3ccc(S(=O)(=O)N4CCc5ccccc5C4)cc3)o2)cc1,98.8*,·,-5.2,28.6,-2.9
CCOc1ccc(N2C(=O)CSC2=S)cc1,2.4,-7.1,-11.7,23.4,6.8
CCCCNC(=S)NCc1ccc2c(c1)cc(C)n2C,-9.6,11.0,82.5*,-11.0,-12.6
Cc1c(N(C)S(=O)(=O)c2cc(C(=O)N3CCCC3)ccc2Cl)c(=O)n(-c2ccccc2)n1C,2.7,-5.0,6.7,53.3*,3.1
CCOc1ccc(-c2c(C#N)c(N)nc3sc(C(=O)c4ccc(OC)cc4)c(N)c23)cc1,·,·,-12.0,·,·
COc1cccc(CC(=O)N2CCC(CCC(=O)Nc3cccc(OC)c3)CC2)c1,11.7,5.6,-13.4,1.8,1.5
CCCOc1ccc(Cc2c(Cl)nc(SC)nc2OC)cc1,89.2*,3.1,-51.6,0.4,-3.9
Cn1cc(S(=O)(=O)NCCc2c[nH]c3ccccc23)c(=O)n(C)c1=O,·,·,-4.0,·,·
CN(C)C(=O)c1ccc(NC(=O)c2sccc2-c2ccccc2)cc1,-5.7,-2.5,-5.1,56.9*,-0.4
CCC(C)(C)c1ccc(OCCCC[n+]2cccc(C)c2C)c(C(C)(C)CC)c1,100.5*,19.9,-3.4,21.0,100.8*
CO/N=C/CC(=O)c1ccc(-c2ccccc2)cc1,·,12.2,·,21.5,·
CC1CN(c2oc(COc3ccc(Cl)cc3Cl)nc2C#N)CC(C)O1 (centres undefined),-3.8,12.1,42.9*,17.6,-7.8
COc1ccc(CN(C)CC2CCCN(CCc3ccc(F)cc3)C2)c(OC)c1OC (centres undefined),4.7,-4.7,-2.0,59.7*,2.7
COc1ccc(S(=O)(=O)Nc2cccc3c2O[C@H](CN(C)C(=O)NC(C)C)[C@@H](C)CN([C@H](C)CO)C3=O)cc1,·,-6.7,99.1*,·,·
CC(=NNC(=O)C1CCCN(S(=O)(=O)c2ccccc2)C1)c1ccccn1 (centres undefined),-0.5,·,48.8*,·,4.9
Cc1c(C(=O)N(C)C)sc2nc(-c3ccccn3)[nH]c(=O)c12,-2.1,13.6,47.0*,19.4,9.6
CCCCC(Sc1ccc2nnc(-c3ccc(OC)c(OC)c3)n2n1)C(=O)O (centres undefined),·,·,-9.0,·,·
Cc1cc(N)n(-c2nc3c(c(=O)[nH]2)CCCC3)n1,·,·,93.0*,·,·
O=C(Cc1ccc(Cl)cc1)NNC1CC(=O)N(c2ccc3ccccc3c2)C1=O (centres undefined),4.6,3.9,-3.7,15.2,-0.9
O=C(N1CCN(c2cc(-n3cncn3)ncn2)CC1)C1(c2ccccc2)CCOCC1,·,·,-15.0,·,·
Oc1c(C(c2ccccc2)N2CCOCC2)ccc2ccccc12 (centres undefined),87.1*,11.8,-12.9,·,24.6
COc1ccc(-c2nn(-c3ccccc3)cc2C(=O)NN=Cc2ccc([N+](=O)[O-])o2)cc1,99.9*,·,-10.8,·,96.6*
SMILES,Sa ugtP lethal,CCHF vOTU inh,PriA SSB inh,VHR inh abs,Sa RN4220 lethal
CC(C)(C)N1C(=O)Cc2c1nc(N)c1c(N)nc(N3CCCCC3CO)c(C#N)c21 (centres undefined),8.4,·,29.9,57.5*,12.2
Cn1c(=O)[nH]c(=O)c2c1nc(N1CCN(Cc3ccccc3F)CC1)n2Cc1cccc2ccccc12,·,·,-13.0,·,·
CC(C)N1CCC(CNC(=O)NCCOc2ccccc2)CC1,·,·,-5.0,·,·
Cc1ccc2cc(N)ccc2n1,6.9,-2.0,-8.4,18.2,-0.3
CCCCOc1c(Br)cc(/C=N/O)cc1OCC,·,12.7,·,4.4,·
Cc1cnc(=O)[nH]c1SCC(=O)NCc1ccco1,·,·,-13.0,·,·
Cc1oncc1C(=O)Nc1ccc2c(c1)C(=O)N1CCCCC1CCO2 (centres undefined),·,·,2.0,·,·
Cc1noc(C)c1CCC(=O)N1CCN(c2ccccc2F)CC1,·,·,-10.0,·,·
CN(C)C(=O)c1ccc(NC(=O)c2cccnc2)cc1,2.8,-3.0,-9.8,15.6,4.0
